Test systems include T-47D breast; BT-549 breast; MDA-MB-435 melanoma; SW-620 colon; MCF7 breast; HCT-116 colon; HCC-2998 colon; KM12 colon.
What all share (experiment): NCI-60 one-dose screen, 48 h (100 = growth as untreated, 0 = no growth, -100 = all killed)
What all share (settings): 10 µM unless noted

The panel holds about 83,000 compounds, 20% with a hit somewhere; the sample as a whole holds those more often.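 Single-concentration screen, 48 h exposure, 96-well plates. Endpoint: percent growth. Below 10 = active.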 A number with no mark means an inactive call. Activity calls are given as the source filed them.

Consider `CCC(=O)OC1=C(C)SC2=NC(c3ccc(Cl)c(Cl)c3)=CC(c3cc(OC)c(OC)c(OC)c3)N21` (configuration not stated), for which the growth with T-47D breast is 97.5%; with BT-549 breast it was 103%; in the experiment on MDA-MB-435 melanoma, 103%; in the experiment on SW-620 colon, 109%; in the experiment with MCF7 breast, 94.1%; with HCT-116 colon, 95%. Further, the results for the growth in the experiment on HCC-2998 colon and in the experiment with KM12 colon were 110% and 107%, respectively.
As to `N#Cc1c(NC(=O)c2ccccc2I)sc2c1CCCC2`, the growth was 61.4% in the experiment with T-47D breast; 52.2% in the experiment with BT-549 breast; -4.69% (active) in the experiment with MDA-MB-435 melanoma; 21% in the experiment on SW-620 colon; 15% in the experiment with MCF7 breast; 26.4% with HCT-116 colon. The results for the growth in the experiment with HCC-2998 colon and with KM12 colon were 71.6% and 34.2%, respectively.
Turning to `CCCCCOC(=O)c1cccc(NC(=O)CN(CC)CC)c1`, the growth is 91.9% in the experiment with T-47D breast; 72.6% with BT-549 breast; 101% in the experiment with MDA-MB-435 melanoma; 105% in the experiment with SW-620 colon; 103% in the experiment with MCF7 breast; 74.9% with HCT-116 colon. For the same compound, the growth in the experiment with HCC-2998 colon is 98.9%; in the experiment on KM12 colon, 104%.
For `CNC(=O)c1cc(Oc2ccc3nc(NC(=O)Nc4cc(C(F)(F)F)cc(C(F)(F)F)c4)sc3c2)ccn1`, the growth in the experiment on T-47D breast is -39.6% (active); in the experiment on BT-549 breast, -46.9% (active); in the experiment on MDA-MB-435 melanoma, -13.6% (active); in the experiment with SW-620 colon, -36.1% (active); with MCF7 breast, 0.0531% (active); in the experiment with HCT-116 colon, -56.1% (active). The figures for the growth in the experiment with HCC-2998 colon and with KM12 colon were 5.71% (active) and -14.7% (active), respectively.
With `CC(=O)OCCc1ccccc1`, the growth in the experiment on T-47D breast is 66.7%; in the experiment on BT-549 breast, 107%; in the experiment with MDA-MB-435 melanoma, 104%; with SW-620 colon it was 105%; in the experiment on MCF7 breast it was 103%; in the experiment on HCT-116 colon, 94.7%. Also, the growth in the experiment on HCC-2998 colon is 87%; in the experiment with KM12 colon, 150%.
Regarding `COc1cc2cc(Oc3ccc(NC(=O)Nc4cc(C(F)(F)F)cc(C(F)(F)F)c4)cc3)c(C)nc2cc1OCCN1CCCCC1`, the growth in the experiment on T-47D breast was -39.7% (active); in the experiment on BT-549 breast, 94.3%; in the experiment with MDA-MB-435 melanoma, -94.4% (active); in the experiment with SW-620 colon it was -84.4% (active); in the experiment with MCF7 breast, -84.8% (active); in the experiment with HCT-116 colon, -76.8% (active). Besides, the growth was -94.5% (active) with HCC-2998 colon and -78.5% (active) in the experiment with KM12 colon.
`NC(N)=N/N=C/c1ccc(Br)cc1`: the growth was -26.9% (active) with T-47D breast; 92.3% in the experiment with BT-549 breast; -33.1% (active) in the experiment with MDA-MB-435 melanoma; 16.8% with SW-620 colon; 4.98% (active) in the experiment on MCF7 breast; -26.3% (active) with HCT-116 colon. Further, the growth in the experiment with HCC-2998 colon is 56.7%; in the experiment on KM12 colon it was 18.3%.
As for `Clc1ccc(-c2cn(-c3ccccc3)c(-c3ccccc3)n2)cc1`, the growth in the experiment with T-47D breast is 56.7%; in the experiment with BT-549 breast, 62.9%; with MDA-MB-435 melanoma it was 87.7%; in the experiment on SW-620 colon, 66.7%; in the experiment on MCF7 breast it was 9.74% (active); with HCT-116 colon, 27.2%. In addition, the growth was 97.6% with HCC-2998 colon and 53.6% in the experiment with KM12 colon.
On to `COc1cc(C(=O)/C=C/c2c(C(F)(F)F)nc3ccccn23)cc(OC)c1OC`, for which the growth is 8.03% (active) in the experiment on T-47D breast; 10.4% in the experiment with BT-549 breast; -10.2% (active) in the experiment with MDA-MB-435 melanoma; -29.6% (active) with SW-620 colon; -44.7% (active) with MCF7 breast; -84.3% (active) with HCT-116 colon. For the same compound, the results for the growth with HCC-2998 colon and with KM12 colon were -97.2% (active) and -82.7% (active), respectively.
As to `O=[N+]([O-])c1ccc(-c2cc3c(Nc4ccc(Sc5nc6ccccc6s5)c(Cl)c4)ncnc3s2)cc1`, the growth with T-47D breast is 37.1%; in the experiment with BT-549 breast, 87.6%; with MDA-MB-435 melanoma it was 30.8%; with SW-620 colon, 49.5%; in the experiment on MCF7 breast, 16.2%; in the experiment on HCT-116 colon, 11.9%. The growth was 49.7% in the experiment with HCC-2998 colon and 35.1% in the experiment with KM12 colon.
As for `Cc1c(C(N)=O)sc2nc(C)n(/N=c3\scc(-c4ccccc4)n3Cc3ccccc3)c(=O)c12`, the growth in the experiment with T-47D breast is 34.7%; with BT-549 breast it was -6.7% (active); in the experiment on MDA-MB-435 melanoma it was 12.2%; in the experiment with SW-620 colon it was 12.5%; in the experiment with MCF7 breast it was 17.3%; in the experiment with HCT-116 colon, 29.1%. In addition, the growth with HCC-2998 colon was 57.1%; with KM12 colon it was 13.6%.
As to `COc1cc(C(=O)Nc2cc(O)c(CC=C(C)C)c(O)c2)cc2c1O[C@]1(C)CC[C@@H](O)C(C)(C)[C@H]1C2`, the growth in the experiment with T-47D breast is 3.79% (active); with BT-549 breast, 29.6%; with MDA-MB-435 melanoma it was 24.9%; in the experiment on SW-620 colon it was 7.03% (active); in the experiment on MCF7 breast, 6.62% (active); in the experiment with HCT-116 colon, 13.2%. For the same compound, the growth in the experiment with HCC-2998 colon is 7.4% (active); with KM12 colon, 18.2%.
Turning to `COc1ccc(-c2cc(-c3ccc(Nc4nc(Nc5ccccc5)nc(Nc5ccc(Cl)cc5)n4)cc3)nc(N)n2)cc1`, the growth with T-47D breast was 35.5%; in the experiment on BT-549 breast it was 82.1%; in the experiment with MDA-MB-435 melanoma it was 66.6%; in the experiment on SW-620 colon, 80%; with MCF7 breast, 22.6%; in the experiment on HCT-116 colon, 38.1%. Moreover, the values for the growth with HCC-2998 colon and in the experiment with KM12 colon were -7.72% (active) and 39.9%, respectively.
With `CN(CCC(=O)/C(=C\c1ccccc1)c1ccc(Cl)cc1)Cc1ccccc1`, the growth was 15.3% with T-47D breast; 12.7% in the experiment with BT-549 breast; 1.24% (active) in the experiment with MDA-MB-435 melanoma; 4.45% (active) in the experiment with SW-620 colon; 28.3% with MCF7 breast; 2.49% (active) in the experiment with HCT-116 colon. For the same compound, the growth in the experiment on HCC-2998 colon was 105%; in the experiment with KM12 colon it was 67.1%.

The record behind these values is PubChem BioAssay (NCI).
